Among all 360,000 compounds or so, about 4,500 (1.2%) were called active. The full list was thinned out, with actives kept by preference. Values without a mark were called inactive. Rule as the data show it: active = inhibition above about 30%; inactive = the rest.

The experiment is described as follows: GDH-TPI coupling enzyme inhibitors, primary screen, artefact control for M. tuberculosis FBA inhibitor project, biochemical, absorbance, full deck (AID 588335).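 Also: 0% = DMSO wells and 100% = wells lacking the enzyme.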 The settings on record: GDH-TPI coupled enzyme counterscreen, NADH absorbance; at 4.8 µM; hits give high values. A general note: A counterscreen serves to expose hits that act by an unwanted route or on another target.
In the case of `COc1cc(C(=O)N/C(=C\c2cn(C)c3ccccc23)C(=O)N2CCOCC2)cc(OC)c1OC`, the inhibition (in general, the relative decrease from the control value, in per cent) is 33.6% (active). For `CC(=O)N1C(C)c2ccccc2C(C)(C)CC12CCCCC2` (configuration not stated) the value was 4.51%; for `CCOC(=O)c1c(CC(C)C)csc1/N=C/C1=C(O)CCCC1=O`, -3.83%; for `Cc1c(S(=O)(=O)N2CC(C)CC(C)C2)c(=O)n(C)c(=O)n1C` (configuration not stated), -4.2%.

Turning to `Cc1ccc(NC(=O)/C(=C/c2ccc([N+](=O)[O-])cc2)NC(=O)c2ccccc2)cc1`, the inhibition is 49.4% (active). On to `CCN1C(=O)[C@H]2[C@@H](c3ccccc3)N[C@]3(CCCN(Cc4ccc(C)cc4)C3=O)[C@H]2C1=O`, for which the inhibition was -3.32%. `CC(Sc1cccc[n+]1[O-])C(=O)Nc1cccc(S(=O)(=O)N2CCOCC2)c1` (configuration not stated): the inhibition was 0%. Take `O=C(COc1ccc2oc3c(c2c1)CCCC3)Nc1ccccn1`: the inhibition is -3.77%. Consider `CC(C)(C)OC(=O)N/N=C/c1ccc(C(=O)O)cc1`, for which the inhibition was -4.41%.

On to `COc1ccc(OC)c(NC(=O)C2(C)CCN2C(=O)Cc2ccccc2)c1` (configuration not stated), for which the inhibition is 7.08%. With `COc1cc(/C=N\Nc2nc(-c3cccs3)c(NC(C)=O)s2)ccc1O`, the inhibition was 34.8% (active). For `Nc1ncnc(Nc2cccc(Cl)c2Cl)n1` the value was 6.09%.

Take `CCCCNC(=O)N1CCN(S(C)(=O)=O)CC1`: the inhibition is -0.96%. As for `CSCC[C@H](NC(=O)OC(C)(C)C)C(=O)N/N=C/c1cc2ccc(C)cc2nc1Cl`, the inhibition is 14.8%. On to `Cc1ccc(NC(=O)c2ccc(Oc3ncccn3)cc2)cc1`, for which the inhibition was 11.6%. Turning to `O=C(N/C(=C\c1ccc(O)cc1)C(=O)N1CCCCC1)c1ccccc1`, the inhibition was 9.79%.

As for `COC(=O)c1cc(C(=O)CSc2nc(C)cc(C)n2)ccc1O`, the inhibition is 31.6% (active).

Consider `Cc1ccc(-c2nn(C(C)(C)C)c3ncnc(N)c23)cc1`, for which the inhibition is 11.5%. Consider `CCNC(=O)c1ccc(OCC(=O)Nc2ccc(F)cc2)c(OC)c1`, for which the inhibition was 0.63%. As to `CCOC(=O)C1=C(O)/C(=C/c2cc(C)n(-c3ccccc3)c2C)N=C1C`, the inhibition was 2.64%. The value for `CCOC(=O)c1ccc(N/C(=N/S(=O)(=O)c2ccccc2)c2ccccc2)cc1` was 10.9%; that for `CC(=O)c1ccc(Nc2nc(C(N)c3ccccc3)cs2)cc1` (configuration not stated) was 32% (active); that for `Cc1ccccc1OCCOc1ccc([N+](=O)[O-])cc1/C=N/n1cnnc1` was 3.11%.

As for `Cc1cc(=O)oc2c3c(cc(OCC(=O)NCC(O)c4ccccc4)c12)OC(C)(C)CC3` (configuration not stated), the inhibition is 15.3%. As for `COc1ccccc1CN1CCN(C(=O)Cc2ccccc2)CC1`, the inhibition was 6.8%. On to `Cc1ccccc1N1CC(c2nc3ccccc3[nH]2)CC1=O` (configuration not stated), for which the inhibition is 2.42%.

Take `Cc1ccc(N=C2NC(=O)c3cccc([N+](=O)[O-])c32)cc1`: the inhibition was 13.5%.

The values are drawn from PubChem BioAssay AID588335 (The Scripps Research Institute Molecular Screening Center, 2011).
